RT RNaseH block: inhibitors of HIV-1 reverse transcriptase RNase H | P04585 | RT-RNase H RNA/DNA duplex cleavage, fluorescence | inhibition, % at 10 µM | hit rate 1.9% among 65,000 | AID 565; in the data active = inhibition above about 50%
RmlC RmlD mix: RmlC/RmlD inhibition, mixture screen; AID 1532; hit rate 0.39% among 110,000; inhibition, % at 5.5 µM; RmlC/RmlD coupled enzyme inhibition, 384-well mixture HTS; in the data active = inhibition above about 30%, passing the limit was not always enough; inconclusive = no clear call, values can overlap the other calls
* = called active by the depositor; ? = inconclusive; nt = not tested or not shown. The entries come from a sample that favours hits as a whole.

SMILES	RT RNaseH block	RmlC RmlD mix
CCCc1nc(SCC(=O)N2CCC(Cc3ccccc3)CC2)c2c(=O)n(C)c(=O)n(C)c2n1	-33	-6
Cn1nnnc1SCC1=C(C(=O)O)N2C(=O)[C@@H](NC(=O)[C@H](O)c3ccccc3)[C@H]2SC1	61*	-19
COC(=O)c1ccccc1NC(=O)c1sc(N)nc1C	-40	7
CCCCc1nc2ccccc2c(=O)n1NC(=O)c1c(O)c2c(n(CC(C)C)c1=O)CCCC2	52*	-7
COc1ccc(-n2nnnc2Sc2ccc(S(=O)(=O)N3CCOCC3)cn2)cc1	86*	2
COC(=O)CSC1=C(C#N)C(c2ccc(C(C)C)cc2)CC(=O)N1 (stereo not drawn)	-9	-14
Cc1cc(C(=O)NNC(=S)NC(C)c2ccccc2)c2ccccc2n1 (stereo not drawn)	nt	8
COc1ccc(C2C=C(c3ccccc3)Nc3nc(NC(C)=O)nn32)cc1 (stereo not drawn)	nt	40*
Cc1ccccc1CN(c1ccc(C(=O)Nc2ccccc2C(=O)NCc2ccco2)cc1)S(C)(=O)=O	nt	5
N#Cc1c(N)nc2c(c1-c1ccncc1)CCCCC2	-24	-14
COc1ccc(Cl)cc1N1Cc2ccccc2C1	nt	-20
CCN(CC)C(=O)c1sc2nc(-c3cccs3)cc(-c3ccc(Cl)cc3)c2c1N	nt	13
N#Cc1c(N)sc2c1CCCCCC2	-43	-15
O=C(CN1C(=O)NC2NC(=O)NC21)NC1CCCCC1 (stereo not drawn)	-10	nt
COc1ccc(-c2nc(CS(=O)(=O)CC(=O)NCCc3cc(OC)ccc3OC)c(C)o2)cc1	-7	3
CCCOC(=S)Nc1ccccc1	nt	4
CC(C)(C)[C@H]1C=C(C(N)=O)O[C@@H](OCCCCO)C1	nt	-3
CCOC(=O)C1=C(CSc2nc3ccccc3s2)NC(=O)NC1c1cccc([N+](=O)[O-])c1 (stereo not drawn)	nt	8
COc1ccc(NC(=O)c2cc3n(n2)C(C(F)(F)F)CC(c2ccco2)N3)cc1 (stereo not drawn)	6	-3
COc1ccc2ccc(=O)oc2c1	nt	-7
O=C(Nc1ccc2nc(-c3cccs3)c(-c3cccs3)nc2c1)N1CCOCC1	3	-205
O=C(CSc1ncn(-c2ccccc2)n1)Nc1ccc(Br)cn1	55*	0
Cc1noc(NS(=O)(=O)c2ccc(NC(=O)CSc3nc4c(cc3C#N)CCCC4)cc2)c1C	11	-16
CCCS(=O)(=O)c1nnnn1-c1cccc(OC)c1	55*	-2
COc1cc(OC)c(C2CC(=O)N3CN(c4ccccc4)CSC3=C2C#N)cc1OC (stereo not drawn)	33	-10
SMILES	RT RNaseH block	RmlC RmlD mix
CCc1cccc(N(C)C(N)=Nc2cccc3ccccc23)c1	nt	-9
COc1ccc(-n2c(C)cc(C(=O)CSc3nn4c(=O)c(C(C)(C)C)nnc4s3)c2C)cc1	50*	-10
C=CCn1c(Cc2nc3ccc(Cl)cc3[nH]2)n[nH]c1=S	58*	12
Cc1[nH]n(C(N)=S)c(=O)c1C(c1ccccc1)C(C#N)C#N (stereo not drawn)	51*	0
CC(c1ccccc1)C1C(C#N)=C(N)SC(N)=C1C#N (stereo not drawn)	-6	5
Cc1oc(/N=C/c2ccccc2O)c(C#N)c1C	0	3
Nc1cc(-c2nc3ncccc3o2)ccc1Cl	nt	44
O=C1CC(N2CCN(Cc3ccccc3)CC2)C(=O)N1c1ccccc1 (stereo not drawn)	13	-7
CS(=O)(=O)N(Cc1ccccc1)c1ccc(C(=O)N2CCc3ccccc3C2)cc1	nt	-30
CCOc1c(Cl)cc(CNCC(C)C)cc1Cl	nt	-14
Cn1cccc1-c1nc2ccc(NC(=O)c3cccs3)cc2[nH]1	0	-6
Cc1ccc(S(=O)(=O)Nc2ccc3oc(=O)sc3c2)c(C)c1	60*	3
Cc1cc(NC(=O)c2cc(-c3ccc4c(c3)OCO4)on2)n(-c2ccccc2)n1	55*	?
COc1ccc2cc(CN(Cc3cccs3)Cc3nnnn3Cc3ccccc3)c(=O)[nH]c2c1	nt	0
O=C(CSc1nnnn1-c1ccc2c(c1)OCCO2)N1CCc2ccccc21	1	7
COc1cc(C2CC(=O)N3CN(Cc4ccco4)CSC3=C2C#N)ccc1OCc1ccccc1 (stereo not drawn)	11	7
COc1cc2c(cc1NC(=O)C(c1ccccc1)c1ccccc1)CCCC2	nt	7
O=C(Nc1nnc(-c2ccccc2)o1)c1nc2ccccc2s1	66*	29
N#CC1=C2SCN(c3ccccc3)CN2C(=O)CC1c1cccs1 (stereo not drawn)	-5	1
CC(=O)C[C@H]1c2ccccc2S(=O)(=O)N1c1ccccc1	nt	-43
Cc1ccc(NCCC(=O)c2ccc(Br)cc2)cc1	nt	-18
CCOC(=O)N1CCN(c2c(F)cc3[nH]c(=S)[nH]c3c2Br)CC1	48	7
CCOC(=O)/C=C/S(=O)(=O)c1ccc(NC(C)=O)cc1	50*	?
COc1ccc(-c2nc(C#N)c(NCC3CCCO3)o2)cc1OC (stereo not drawn)	-4	42*
CN(CC(=O)Nc1sccc1C#N)C1CCCCC1	58*	4
CCOc1ccc(NC(=O)c2ccccc2OCC(=O)c2ccccc2)cc1	nt	2

Screens as filed in PubChem BioAssay.
